About 83,000 compounds went through this panel and 20% of them were active in at least one assay; those are over-represented in the sample as a whole.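 Testing used 96-well plates and a 48-hour single-concentration exposure. Example: -40 means 40% of the starting cells died.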 Values without a mark were called inactive. Active and inactive are the calls of the source. The calls were made as follows: active = growth percent below 10; inactive = the rest.

The test system of this assay is MDA-MB-468 breast. The assay is described as follows: NCI-60 one-dose screen, 48 h (100 = growth as untreated, 0 = no growth, -100 = all killed). The note with it: 10 µM unless noted.
`COc1cc(C2CC(=O)Nc3c2cc(Br)c2ccccc32)cc(Br)c1OC` (stereo not drawn): the growth is 3.67% (active).

On to `O=[N+]([O-])c1ccc(NC(=S)NNC(=S)Nc2ccc(F)cc2)cc1`, for which the growth is 74.6%.

In the case of `Cc1ccc2cc3c(N)c4c(C)ccc(C)c4nc3nc2c1`, the growth was 29.9%.

Source of the values: PubChem BioAssay (NCI).
